Reference: PubChem BioAssay AID1159580 (chemical genetic matrix, 2015)
The campaign covered roughly 5,500 compounds. About 2,000 (36%) were called active. Roughly 18% stayed inconclusive and do not appear here. Rule as the data show it: active = normalized growth mostly below about 0.91 (no sharp cut-off); inconclusive = no clear call, values can overlap the other calls; inactive = mostly above about 0.92. This is one part of the list.

Experiment: chemical genetic growth profiling, strain panel (AID 1159580);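 also: tested at 20 µM; growth read once vehicle control cultures reached saturation at 30 °C; 1 = growth at the plate median or of vehicle wells; lower values mean less growth of the strain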
Details: growth OD

Measured: normalized growth

C=C1CCC2C(CC2(C)C)C(=O)CCC1O (stereo unspecified)
inactive: S. cerevisiae deletion strains, locus YJL168C, strain set2, stronger effect = lower value 1.01 | S. cerevisiae deletion strains, locus YJL187C, strain SWE1 (second series), stronger effect = lower value 1.06 | S. cerevisiae deletion strains, locus YJL187C, strain SWE1, stronger effect = lower value 0.993 | S. cerevisiae deletion strains, locus YJR066W, strain TOR1, stronger effect = lower value 0.949 | S. cerevisiae deletion strains, locus YKL009W, strain mrt4, stronger effect = lower value 1.02 | S. cerevisiae deletion strains, locus YKL068W, stronger effect = lower value 1 | S. cerevisiae deletion strains, locus YKL085W, strain MDH1 (second series), stronger effect = lower value 0.993 | S. cerevisiae deletion strains, locus YKL085W, strain MDH1, stronger effect = lower value 0.993 | S. cerevisiae deletion strains, locus YKL160W, strain elf1, stronger effect = lower value 0.982 | S. cerevisiae deletion strains, locus YKR001C, strain vps1, stronger effect = lower value 1.02 | S. cerevisiae deletion strains, locus YKR026C, strain gcn3, stronger effect = lower value 1 | S. cerevisiae deletion strains, locus YKR091W, strain srl3, stronger effect = lower value 0.988 | S. cerevisiae deletion strains, locus YLL001W, strain dnm1, stronger effect = lower value 0.954 | S. cerevisiae deletion strains, locus YLL026W, stronger effect = lower value 1 | S. cerevisiae deletion strains, locus YLL041C, strain sdh2, stronger effect = lower value 0.987 | S. cerevisiae deletion strains, locus YLR027C, strain aat2, stronger effect = lower value 0.996 | S. cerevisiae deletion strains, locus YLR039C, strain RIC1, stronger effect = lower value 1.04 | S. cerevisiae deletion strains, locus YLR058C, strain SHM2, stronger effect = lower value 1.04 | S. cerevisiae deletion strains, locus YLR102C, strain apc9, stronger effect = lower value 1.01 | S. cerevisiae deletion strains, locus YLR113W, strain HOG1, stronger effect = lower value 1.01 | S. cerevisiae deletion strains, locus YLR221C, strain rsa3, stronger effect = lower value 1.04 | S. cerevisiae deletion strains, locus YLR258W, strain gsy2, stronger effect = lower value 0.993 | S. cerevisiae deletion strains, locus YLR262C, strain YPT6 (second series), stronger effect = lower value 1.01 | S. cerevisiae deletion strains, locus YLR268W, strain sec22, stronger effect = lower value 1 | S. cerevisiae deletion strains, locus YLR320W, strain mms22, stronger effect = lower value 1.06 | S. cerevisiae deletion strains, locus YLR342W, strain FKS1, stronger effect = lower value 0.997 | S. cerevisiae deletion strains, locus YLR357W, strain rsc2, stronger effect = lower value 0.981 | S. cerevisiae deletion strains, locus YLR370C, strain arc18, stronger effect = lower value 1 | S. cerevisiae deletion strains, locus YLR371W, strain rom2, stronger effect = lower value 1.02 | S. cerevisiae deletion strains, locus YLR384C, strain iki3, stronger effect = lower value 1.01 | S. cerevisiae deletion strains, locus YLR418C, strain cdc73, stronger effect = lower value 1.05 | S. cerevisiae deletion strains, locus YML016C, strain PPZ1, stronger effect = lower value 1.02 | S. cerevisiae deletion strains, locus YML032C, strain rad52, stronger effect = lower value 1.01 | S. cerevisiae deletion strains, locus YML120C, strain ndi1, stronger effect = lower value 0.965 | S. cerevisiae deletion strains, locus YML124C, strain tub3, stronger effect = lower value 1.01 | S. cerevisiae deletion strains, locus YMR058W, strain fet3, stronger effect = lower value 0.98 | S. cerevisiae deletion strains, locus YMR078C, strain ctf18, stronger effect = lower value 1.01 | S. cerevisiae deletion strains, locus YMR125W, strain sto1, stronger effect = lower value 0.973 | S. cerevisiae deletion strains, locus YMR129W, stronger effect = lower value 1.01 | S. cerevisiae deletion strains, locus YMR205C, strain PFK2, stronger effect = lower value 0.955 | S. cerevisiae deletion strains, locus YMR223W, strain ubp8, stronger effect = lower value 1.03 | S. cerevisiae deletion strains, locus YMR231W, strain pep5, stronger effect = lower value 1.01 | S. cerevisiae deletion strains, locus YMR307W, strain GAS1, stronger effect = lower value 1.07 | S. cerevisiae deletion strains, locus YNL067W, strain RPL9B, stronger effect = lower value 1.03 | S. cerevisiae deletion strains, locus YNL071W, strain lat1, stronger effect = lower value 0.992 | S. cerevisiae deletion strains, locus YNL128W, strain TEP1, stronger effect = lower value 0.993 | S. cerevisiae deletion strains, locus YNL183C, strain NPR1, stronger effect = lower value 0.968 | S. cerevisiae deletion strains, locus YNL209W, strain ssb2, stronger effect = lower value 0.987 | S. cerevisiae deletion strains, locus YNL233W, strain BNI4, stronger effect = lower value 1.05 | S. cerevisiae deletion strains, locus YNL248C, strain rpa49, stronger effect = lower value 1.01 | S. cerevisiae deletion strains, locus YNL250W, strain rad50, stronger effect = lower value 1.05 | S. cerevisiae deletion strains, locus YNL271C, strain bni1, stronger effect = lower value 1.01 | S. cerevisiae deletion strains, locus YNL298W, strain CLA4, stronger effect = lower value 1.03 | S. cerevisiae deletion strains, locus YNL307C, strain MCK1, stronger effect = lower value 1.03 | S. cerevisiae deletion strains, locus YNL322C, strain KRE1 (second series), stronger effect = lower value 0.974 | S. cerevisiae deletion strains, locus YNL322C, strain KRE1, stronger effect = lower value 0.991 | S. cerevisiae deletion strains, locus YNR049C, strain mso1, stronger effect = lower value 0.995 | S. cerevisiae deletion strains, locus YNR052C, strain pop2, stronger effect = lower value 1.03 | S. cerevisiae deletion strains, locus YOL012C, strain htz1 0.879 | S. cerevisiae deletion strains, locus YOL147C, strain pex11, stronger effect = lower value 1 | S. cerevisiae deletion strains, locus YOR001W, strain rrp6, stronger effect = lower value 1.02 | S. cerevisiae deletion strains, locus YOR061W, strain CKA2, stronger effect = lower value 1.02 | S. cerevisiae deletion strains, locus YOR069W, strain VPS5, stronger effect = lower value 1.01 | S. cerevisiae deletion strains, locus YOR070C, strain gyp1, stronger effect = lower value 1.02 | S. cerevisiae deletion strains, locus YOR080W, strain dia2, stronger effect = lower value 0.995 | S. cerevisiae deletion strains, locus YOR083W, strain WHI5, stronger effect = lower value 0.988 | S. cerevisiae deletion strains, locus YOR106W, strain vam3, stronger effect = lower value 0.961 | S. cerevisiae deletion strains, locus YOR136W, strain idh2, stronger effect = lower value 1.01 | S. cerevisiae deletion strains, locus YOR144C, strain elg1, stronger effect = lower value 1 | S. cerevisiae deletion strains, locus YOR184W, strain ser1, stronger effect = lower value 0.989 | S. cerevisiae deletion strains, locus YOR231W, strain MKK1, stronger effect = lower value 0.994 | S. cerevisiae deletion strains, locus YOR265W, strain rbl2, stronger effect = lower value 0.992 | S. cerevisiae deletion strains, locus YOR270C, strain vph1, stronger effect = lower value 0.986 | S. cerevisiae deletion strains, locus YOR290C, strain snf2, stronger effect = lower value 0.956 | S. cerevisiae deletion strains, locus YOR316C, strain cot1, stronger effect = lower value 1.03 | S. cerevisiae deletion strains, locus YPL051W, strain arl3, stronger effect = lower value 1 | S. cerevisiae deletion strains, locus YPL078C, strain atp4, stronger effect = lower value 0.946 | S. cerevisiae deletion strains, locus YPL106C, strain sse1, stronger effect = lower value 0.958 | S. cerevisiae deletion strains, locus YPL240C, strain hsp82, stronger effect = lower value 0.998 | S. cerevisiae deletion strains, locus YPL256C, strain CLN2, stronger effect = lower value 1.02 | S. cerevisiae deletion strains, locus YPR119W, strain clb2, stronger effect = lower value 1.02 | S. cerevisiae deletion strains, locus YPR141C, strain kar3, stronger effect = lower value 1.01 | S. cerevisiae deletion strains, locus YPR163C, strain tif3, stronger effect = lower value 1.02 | S. cerevisiae deletion strains, locus YPR167C, strain met16, stronger effect = lower value 1.02 | S. cerevisiae deletion strains, strain wtn01, stronger effect = lower value 1.01 | S. cerevisiae strains, strain wild type, stronger effect = lower value 0.989
